Records with an inconclusive call do not appear. The source made the active and inactive calls. Unless noted, calls come from the whole dose curve; as a rule, active = well fitted curve in the direction sought with a large enough effect in the repeat runs; inconclusive = weak or mixed curves; inactive = no such curve, though single readings can be large; an effect the other way counts as inactive or inconclusive.
Key:
[1] = qHTS assay to identify small molecule antagonists of the thyroid receptor (TR) signaling pathway (AID 743065); note: series mostly up to about 70 µM; nearly all actives have a fitted effect of over 55% in size
In short: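 GH3.TRE-Luc rat pituitary cells (two TREs driving luciferase) were dosed with compound, then stimulated with 1 nM T3 (final) for 23.5 h at 37 C. ONE-Glo luminescence was the read-out, with CellTiter-Fluor fluorescence as the cytotoxicity counter-screen.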

[2] = system: thyroid hormone receptor (rat, GH3 cells); test: qHTS assay to identify small molecule agonists of the thyroid receptor (TR) signaling pathway (AID 743066; calls by dose curve)
[3] = target: Estrogen receptor (Homo sapiens) (UniProt P03372); test: qHTS assay to identify small molecule antagonists of the estrogen receptor alpha (ER-alpha) signaling pathway (AID 743069; active = well fitted curve in the direction sought with a large enough effect in the signal ratio in the repeat runs, not every such curve was filed as active; the % refers to the signal ratio)
Sequence of Estrogen receptor (Homo sapiens) (P03372 whole entry, looked up): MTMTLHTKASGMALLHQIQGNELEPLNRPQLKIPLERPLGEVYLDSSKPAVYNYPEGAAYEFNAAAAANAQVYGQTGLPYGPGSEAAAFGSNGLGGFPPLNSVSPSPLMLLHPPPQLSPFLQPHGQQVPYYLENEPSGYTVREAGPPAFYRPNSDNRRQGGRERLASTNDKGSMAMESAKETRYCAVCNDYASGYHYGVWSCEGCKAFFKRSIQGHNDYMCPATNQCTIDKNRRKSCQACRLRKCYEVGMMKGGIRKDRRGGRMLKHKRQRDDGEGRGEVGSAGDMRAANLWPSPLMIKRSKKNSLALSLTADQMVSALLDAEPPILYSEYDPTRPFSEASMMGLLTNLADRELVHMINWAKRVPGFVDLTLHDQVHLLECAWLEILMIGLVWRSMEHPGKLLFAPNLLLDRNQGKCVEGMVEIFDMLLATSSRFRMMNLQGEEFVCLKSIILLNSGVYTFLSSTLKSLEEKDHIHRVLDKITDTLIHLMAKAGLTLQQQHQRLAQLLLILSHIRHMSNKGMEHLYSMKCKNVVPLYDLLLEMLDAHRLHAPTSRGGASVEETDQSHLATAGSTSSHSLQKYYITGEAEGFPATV
In short: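 In this cell-based reporter format, GripTite HEK293 cells harbouring ER-alpha-UAS-bla were grown overnight with 2% charcoal-stripped FBS, dosed with DMSO-dissolved compounds, then challenged with 17beta-estradiol. After 18 hr at 37C, beta-lactamase activity was detected by FRET fluorescence.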

[4] = qHTS assay to identify small molecule antagonists of the estrogen receptor alpha (ER-alpha) signaling pathway - cell viability counter screen (AID 743074; calls by dose curve; note: nearly all actives have a fitted effect of over 45% in size)
[5] = target: Estrogen receptor (Homo sapiens) (UniProt P03372); test: qHTS assay to identify small molecule agonists of the estrogen receptor alpha (ER-alpha) signaling pathway (AID 743075; calls by dose curve)
[6] = target: Estrogen receptor (Homo sapiens) (UniProt P03372); test: qHTS assay to identify small molecule agonists of the estrogen receptor alpha (ER-alpha) signaling pathway using the BG1 cell line (AID 743079); note: nearly all actives have a fitted effect of over 20% in size
[7] = qHTS assay to identify small molecule antagonists of the estrogen receptor alpha (ER-alpha) signaling pathway using the BG1 cell line - cell viability counter screen (AID 743081);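 note: compound given together with 17beta-estradiol as the ER stimulus; series mostly up to about 70 µM; nearly all actives have a fitted effect of over 45% in size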
Aromatase (Homo sapiens) = Aromatase (Homo sapiens) (UniProt P11511); test: qHTS assay to identify aromatase inhibitors (AID 743083); note: series mostly up to about 70 µM; nearly all actives have a fitted effect of over 55% in size
Sequence of Aromatase (Homo sapiens) (P11511 whole entry, looked up): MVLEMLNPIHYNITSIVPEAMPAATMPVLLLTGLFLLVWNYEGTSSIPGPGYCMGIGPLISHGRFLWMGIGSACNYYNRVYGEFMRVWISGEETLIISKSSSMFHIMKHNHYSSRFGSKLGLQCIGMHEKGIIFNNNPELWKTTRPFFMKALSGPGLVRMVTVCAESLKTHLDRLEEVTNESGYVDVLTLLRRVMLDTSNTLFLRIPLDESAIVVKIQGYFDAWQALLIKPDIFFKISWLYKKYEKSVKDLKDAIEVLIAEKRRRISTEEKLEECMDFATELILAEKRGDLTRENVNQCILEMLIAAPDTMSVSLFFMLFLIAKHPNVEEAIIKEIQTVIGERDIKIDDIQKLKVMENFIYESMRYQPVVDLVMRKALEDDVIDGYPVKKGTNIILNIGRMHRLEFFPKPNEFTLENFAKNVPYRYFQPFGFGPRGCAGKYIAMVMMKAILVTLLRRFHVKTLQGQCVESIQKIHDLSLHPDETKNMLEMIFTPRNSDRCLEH

[8] = qHTS assay to identify aromatase inhibitors - cell viability counter screen (AID 743084);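 note: cells stimulated with testosterone during compound exposure; nearly all actives have a fitted effect of over 55% in size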
[9] = target: Aryl hydrocarbon receptor (Homo sapiens) (UniProt P35869); test: qHTS assay to identify small molecule that activate the aryl hydrocarbon receptor (AhR) signaling pathway (AID 743085);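 note: HG2L7.5c1 human HepG2 liver cells with stably integrated DRE-driven firefly reporter; series mostly up to about 70 µM; nearly all actives have a fitted effect of over 15% in size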
Sequence of Aryl hydrocarbon receptor (Homo sapiens) (P35869 whole entry, looked up): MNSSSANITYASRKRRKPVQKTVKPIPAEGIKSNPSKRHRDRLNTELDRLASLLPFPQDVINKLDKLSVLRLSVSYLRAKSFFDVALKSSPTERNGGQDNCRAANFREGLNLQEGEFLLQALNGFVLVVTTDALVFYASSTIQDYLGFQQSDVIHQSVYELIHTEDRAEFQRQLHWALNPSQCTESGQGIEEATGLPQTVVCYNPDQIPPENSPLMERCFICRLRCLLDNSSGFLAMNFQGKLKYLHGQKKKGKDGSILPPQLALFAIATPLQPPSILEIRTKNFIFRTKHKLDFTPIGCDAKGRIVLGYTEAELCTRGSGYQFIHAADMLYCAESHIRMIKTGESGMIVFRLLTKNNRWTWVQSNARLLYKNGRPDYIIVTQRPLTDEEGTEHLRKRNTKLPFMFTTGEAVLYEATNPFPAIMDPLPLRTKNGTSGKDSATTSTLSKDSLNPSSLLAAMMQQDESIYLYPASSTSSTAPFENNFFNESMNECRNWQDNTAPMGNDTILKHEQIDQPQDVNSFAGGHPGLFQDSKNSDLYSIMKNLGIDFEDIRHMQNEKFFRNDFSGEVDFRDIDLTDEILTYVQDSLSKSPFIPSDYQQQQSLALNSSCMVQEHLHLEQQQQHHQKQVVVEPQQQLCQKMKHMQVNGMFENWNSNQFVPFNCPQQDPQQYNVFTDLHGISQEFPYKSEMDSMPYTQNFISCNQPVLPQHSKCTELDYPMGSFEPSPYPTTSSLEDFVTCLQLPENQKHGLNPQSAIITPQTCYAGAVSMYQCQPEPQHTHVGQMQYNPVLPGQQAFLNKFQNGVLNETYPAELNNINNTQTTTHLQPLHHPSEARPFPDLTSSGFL
In short: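 Steps: seed HepG2-AhR-luc cells; allow 5 h at 37C; pin-transfer test compound or vehicle; incubate 24 h at 37C; add viability dye (30 min, 37C) and read fluorescence; add luciferase substrate (30 min, RT) and read luminescence.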

[10] = qHTS assay to identify small molecule that activate the aryl hydrocarbon receptor (AhR) signaling pathway - cell viability counter screen (AID 743086);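 note: HepG2 liver cells carrying the AhR DRE luciferase reporter; series mostly up to about 70 µM; nearly all actives have a fitted effect of over 45% in size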
In short: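 HepG2-AhR-luc (HG2L7.5c1) cells, 4000/well, treated 24 h at 37 C with compound; viability measured as CellTiter-Fluor fluorescence after 30 min in the same wells as the luciferase read.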

[11] = target: Peroxisome proliferator-activated receptor gamma (Homo sapiens) (UniProt P37231); test: qHTS assay to identify small molecule agonists of the peroxisome proliferator-activated receptor gamma (PPARg) signaling pathway (AID 743094; active = well fitted activation curve with a large enough effect in the signal ratio in the repeat runs, not every such curve was filed as active; the % refers to the signal ratio)
Sequence of Peroxisome proliferator-activated receptor gamma (Homo sapiens) (P37231 whole entry, looked up): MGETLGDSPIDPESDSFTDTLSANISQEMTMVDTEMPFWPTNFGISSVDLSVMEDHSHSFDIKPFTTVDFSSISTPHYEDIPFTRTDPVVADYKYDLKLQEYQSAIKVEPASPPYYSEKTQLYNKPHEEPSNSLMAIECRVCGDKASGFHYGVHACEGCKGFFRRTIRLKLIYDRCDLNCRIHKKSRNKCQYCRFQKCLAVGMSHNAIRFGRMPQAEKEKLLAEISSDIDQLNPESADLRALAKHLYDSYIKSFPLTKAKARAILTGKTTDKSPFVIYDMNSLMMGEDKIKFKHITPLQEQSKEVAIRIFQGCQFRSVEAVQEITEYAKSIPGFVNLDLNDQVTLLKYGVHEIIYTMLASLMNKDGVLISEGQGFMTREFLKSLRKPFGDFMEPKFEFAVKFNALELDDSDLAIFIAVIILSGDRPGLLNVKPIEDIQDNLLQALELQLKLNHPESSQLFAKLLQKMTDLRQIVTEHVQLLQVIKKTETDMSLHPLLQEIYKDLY
In short: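 Fluorescence-based beta-lactamase readout in HEK293H PPARg UAS-bla cells after 17 h compound exposure (37C) and 1 h B/G FRET substrate incubation at room temperature.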

[12] = target: Peroxisome proliferator-activated receptor gamma (Homo sapiens) (UniProt P37231); test: qHTS assay to identify small molecule antagonists of the peroxisome proliferator-activated receptor gamma (PPARg) signaling pathway (AID 743191; calls by dose curve; note: series mostly up to about 63 µM; nearly all actives have a fitted effect of over 30% in size)
In short: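 GeneBLAzer PPARg UAS-bla HEK293H cells, 5 h post-plating, exposed to compounds 17 h at 37C. LiveBLAzer B/G FRET substrate added for 1 h at room temperature; beta-lactamase reporter read by fluorescence intensity.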

[13] = qHTS assay for small molecule agonists of the antioxidant response element (ARE) signaling pathway (AID 743202; active = well fitted activation curve with a large enough effect in the signal ratio in the repeat runs, not every such curve was filed as active; the % refers to the signal ratio)
In short: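 HepG2 ARE-bla cells; 16 h treatment at 37 C; FRET-based beta-lactamase fluorescence read after 2 h substrate incubation at room temperature.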

[14] = qHTS assay for small molecule agonists of the antioxidant response element (ARE) signaling pathway - cell viability counter screen (AID 743203; calls by dose curve; note: nearly all actives have a fitted effect of over 55% in size)
In short: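 Parallel cytotoxicity read-out for the ARE-bla screen: HepG2 reporter cells, 16 hrs with compounds, then CellTiter-Glo luminescence.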

[15] = qHTS assay for small molecule activators of the heat shock response signaling pathway - cell viability counter screen (AID 743209); note: nearly all actives have a fitted effect of over 50% in size
In short: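 To flag cytotoxic compounds, HSE-bla HeLa cells plated at 1500 cells/well were dosed for 5 h at 37 C, followed by the reporter FRET read and then CellTiter-Glo, with luminescence recorded 30 min after reagent addition.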

[16] = qHTS assay for small molecule activators of the heat shock response signaling pathway (AID 743210; active = well fitted activation curve with a large enough effect in the signal ratio in the repeat runs, with a control signal flat, not every such curve was filed as active; the % refers to the signal ratio;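 note: HeLa cells with beta-lactamase reporter driven by heat shock elements; series mostly up to about 63 µM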)
In short: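 Following overnight attachment, HSE-bla HeLa cells received test compounds for 5 h at 37 C; beta-lactamase activity was then detected via FRET substrate fluorescence.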

[17] = qHTS assay to identify small molecule antagonists of the peroxisome proliferator-activated receptor gamma (PPARg) signaling pathway - cell viability counter screen (AID 743194); note: nearly all actives have a fitted effect of over 55% in size
In short: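 Cytotoxicity counter screen in PPARg-bla HEK293H cells, same wells as reporter assay. Compounds plus 50 nM rosiglitazone (final) for 17 h at 37 C, then viability read by CellTiter-Glo luminescence.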

[18] = qHTS assay to identify small molecule antagonists of the estrogen receptor alpha (ER-alpha) signaling pathway using the BG1 cell line (AID 743080; calls by dose curve;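 note: BG1 cells stimulated with 17beta-estradiol alongside compound; series mostly up to about 70 µM; nearly all actives have a fitted effect of over 25% in size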)
In short: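 Luciferase inhibition measured with ONE-Glo after 30 min at RT in BG1Luc4E2 cells given test compounds and 17beta-estradiol for 21.5 h at 37 C; CellTiter-Fluor viability read in the same wells beforehand.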
% is set by controls: 0 for no effect and ±100 for the full control effect.

C[C@@H]1CCN(C(=O)[C@H](CCCN=C(N)N)NS(=O)(=O)c2cccc3c2NC[C@H](C)C3)[C@@H](C(=O)O)C1
inactive: Potency [1] | outcome [2] | outcome [3] | outcome [4] | Potency [5] | Potency [6] | Potency [7] | Potency (Aromatase (Homo sapiens)) | Potency [8] | Potency [9] | Potency [10] | outcome [11] | Potency [12] | Potency [13] | Potency [14] | outcome [15] | outcome [16]

CCO[Si](CCC1CCC2OC2C1)(OCC)OCC (configuration not stated)
inactive: Potency [1] | outcome [2] | outcome [3] | outcome [4] | Potency [5] | Potency [6] | Potency [7] | Potency (Aromatase (Homo sapiens)) | Potency [8] | Potency [9] | Potency [10] | outcome [11] | outcome [17] | Potency [13] | outcome [15] | outcome [16]

N[C@@H](C(=O)N[C@@H]1C(=O)N2C(C(=O)O)=C(Cl)CS[C@H]12)c1ccccc1
inactive: Potency [1] | outcome [2] | outcome [3] | outcome [4] | Potency [5] | Potency [6] | outcome [18] | Potency [7] | Potency (Aromatase (Homo sapiens)) | Potency [8] | Potency [10] | outcome [11] | activity change, negative = cytotoxicity [17] 0.956% [at 13.2 µM] | activation [13] -0.175% [at 8.36 µM] | viability change, negative = cytotoxic [14] 3.71% [at 8.36 µM] | activity change, negative = cytotoxicity [15] -29.5% [at 13.2 µM] | activation [16] -0.803% [at 13.2 µM]

Nc1ccccc1S(=O)(=O)O
inactive: Potency [1] | outcome [2] | outcome [4] | Potency [7] | Potency (Aromatase (Homo sapiens)) | Potency [8] | Potency [9] | Potency [10] | outcome [11] | Potency [12] | outcome [17] | Potency [13] | Potency [14] | outcome [15] | outcome [16]

CC(C)c1cc2c(cc1S(=O)(=O)O)[C@@]1(C)CCC[C@@](C)(C(=O)O)[C@@H]1CC2
inactive: Potency [1] | outcome [2] | outcome [3] | outcome [4] | Potency [5] | Potency [6] | Potency [7] | Potency (Aromatase (Homo sapiens)) | Potency [8] | Potency [9] | Potency [10] | outcome [11] | Potency [12] | outcome [17] | Potency [13] | Potency [14] | outcome [16]

NS(=O)(=O)c1cc(C(=O)O)cc(N2CCCC2)c1Oc1ccccc1
inactive: Potency [1] | outcome [2] | outcome [3] | outcome [4] | Potency [5] | Potency [6] | Potency [7] | Potency (Aromatase (Homo sapiens)) | Potency [8] | Potency [9] | Potency [10] | outcome [17] | Potency [13] | outcome [15] | outcome [16]

O=C1CC2CC1C1CCCC21 (configuration not stated)
inactive: Potency [1] | outcome [2] | outcome [4] | Potency [5] | Potency [7] | Potency (Aromatase (Homo sapiens)) | Potency [8] | Potency [9] | Potency [10] | outcome [11] | outcome [17] | Potency [14] | outcome [15] | outcome [16]

CC(C)(C)NCCNC(C)(C)C
inactive: Potency [1] | outcome [2] | outcome [3] | outcome [4] | Potency [5] | Potency [6] | outcome [18] | Potency [7] | Potency (Aromatase (Homo sapiens)) | Potency [8] | Potency [9] | Potency [10] | Potency [12] | Potency [13] | Potency [14] | outcome [15] | outcome [16]

CC(=O)Nc1ccc(S(N)(=O)=O)cc1
inactive: Potency [1] | outcome [2] | outcome [3] | outcome [4] | Potency [5] | Potency [6] | outcome [18] | Potency [7] | Potency (Aromatase (Homo sapiens)) | Potency [8] | Potency [9] | Potency [10] | Potency [12] | outcome [17] | Potency [13] | Potency [14] | outcome [15] | outcome [16]

O=C(O)Cc1ccc(CCNS(=O)(=O)c2ccc(Cl)cc2)cc1
inactive: Potency [1] | outcome [2] | outcome [3] | outcome [4] | Potency [5] | Potency [6] | Potency [7] | Potency (Aromatase (Homo sapiens)) | Potency [8] | Potency [9] | Potency [10] | Potency [12] | outcome [17] | Potency [13] | Potency [14] | outcome [16]

Reference: PubChem BioAssay (Tox21)
